Measured values from PubChem BioAssay AID1053205 (Broad Institute, 2014).
Potency and affinity values are given separately. Inconclusive results are not listed. The source made the active and inactive calls.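 The calls were made as follows: active = compounds lowering the FRET ratio whose fitted half-maximal concentration is at most twice their top tested dose; inconclusive = flat partial drop between 30 and 70 percent, or bad fit; inactive = the rest.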

Target: Voltage-dependent L-type calcium channel subunit alpha-1D (Homo sapiens) (UniProt Q01668)
Assay: inhibitors of CaV1.3 ICDI-IQ binding, dose response, cell-based, HEK293, YFP-IQ/CFP-ICDI FRET, cherry-picks (AID 1053205)
Settings: HEK293 YFP-IQ/CFP-ICDI FRET ratio, 10 min; series mostly up to 35 µM

Voltage-dependent L-type calcium channel subunit alpha-1D (Homo sapiens), sequence (Q01668 whole entry, looked up): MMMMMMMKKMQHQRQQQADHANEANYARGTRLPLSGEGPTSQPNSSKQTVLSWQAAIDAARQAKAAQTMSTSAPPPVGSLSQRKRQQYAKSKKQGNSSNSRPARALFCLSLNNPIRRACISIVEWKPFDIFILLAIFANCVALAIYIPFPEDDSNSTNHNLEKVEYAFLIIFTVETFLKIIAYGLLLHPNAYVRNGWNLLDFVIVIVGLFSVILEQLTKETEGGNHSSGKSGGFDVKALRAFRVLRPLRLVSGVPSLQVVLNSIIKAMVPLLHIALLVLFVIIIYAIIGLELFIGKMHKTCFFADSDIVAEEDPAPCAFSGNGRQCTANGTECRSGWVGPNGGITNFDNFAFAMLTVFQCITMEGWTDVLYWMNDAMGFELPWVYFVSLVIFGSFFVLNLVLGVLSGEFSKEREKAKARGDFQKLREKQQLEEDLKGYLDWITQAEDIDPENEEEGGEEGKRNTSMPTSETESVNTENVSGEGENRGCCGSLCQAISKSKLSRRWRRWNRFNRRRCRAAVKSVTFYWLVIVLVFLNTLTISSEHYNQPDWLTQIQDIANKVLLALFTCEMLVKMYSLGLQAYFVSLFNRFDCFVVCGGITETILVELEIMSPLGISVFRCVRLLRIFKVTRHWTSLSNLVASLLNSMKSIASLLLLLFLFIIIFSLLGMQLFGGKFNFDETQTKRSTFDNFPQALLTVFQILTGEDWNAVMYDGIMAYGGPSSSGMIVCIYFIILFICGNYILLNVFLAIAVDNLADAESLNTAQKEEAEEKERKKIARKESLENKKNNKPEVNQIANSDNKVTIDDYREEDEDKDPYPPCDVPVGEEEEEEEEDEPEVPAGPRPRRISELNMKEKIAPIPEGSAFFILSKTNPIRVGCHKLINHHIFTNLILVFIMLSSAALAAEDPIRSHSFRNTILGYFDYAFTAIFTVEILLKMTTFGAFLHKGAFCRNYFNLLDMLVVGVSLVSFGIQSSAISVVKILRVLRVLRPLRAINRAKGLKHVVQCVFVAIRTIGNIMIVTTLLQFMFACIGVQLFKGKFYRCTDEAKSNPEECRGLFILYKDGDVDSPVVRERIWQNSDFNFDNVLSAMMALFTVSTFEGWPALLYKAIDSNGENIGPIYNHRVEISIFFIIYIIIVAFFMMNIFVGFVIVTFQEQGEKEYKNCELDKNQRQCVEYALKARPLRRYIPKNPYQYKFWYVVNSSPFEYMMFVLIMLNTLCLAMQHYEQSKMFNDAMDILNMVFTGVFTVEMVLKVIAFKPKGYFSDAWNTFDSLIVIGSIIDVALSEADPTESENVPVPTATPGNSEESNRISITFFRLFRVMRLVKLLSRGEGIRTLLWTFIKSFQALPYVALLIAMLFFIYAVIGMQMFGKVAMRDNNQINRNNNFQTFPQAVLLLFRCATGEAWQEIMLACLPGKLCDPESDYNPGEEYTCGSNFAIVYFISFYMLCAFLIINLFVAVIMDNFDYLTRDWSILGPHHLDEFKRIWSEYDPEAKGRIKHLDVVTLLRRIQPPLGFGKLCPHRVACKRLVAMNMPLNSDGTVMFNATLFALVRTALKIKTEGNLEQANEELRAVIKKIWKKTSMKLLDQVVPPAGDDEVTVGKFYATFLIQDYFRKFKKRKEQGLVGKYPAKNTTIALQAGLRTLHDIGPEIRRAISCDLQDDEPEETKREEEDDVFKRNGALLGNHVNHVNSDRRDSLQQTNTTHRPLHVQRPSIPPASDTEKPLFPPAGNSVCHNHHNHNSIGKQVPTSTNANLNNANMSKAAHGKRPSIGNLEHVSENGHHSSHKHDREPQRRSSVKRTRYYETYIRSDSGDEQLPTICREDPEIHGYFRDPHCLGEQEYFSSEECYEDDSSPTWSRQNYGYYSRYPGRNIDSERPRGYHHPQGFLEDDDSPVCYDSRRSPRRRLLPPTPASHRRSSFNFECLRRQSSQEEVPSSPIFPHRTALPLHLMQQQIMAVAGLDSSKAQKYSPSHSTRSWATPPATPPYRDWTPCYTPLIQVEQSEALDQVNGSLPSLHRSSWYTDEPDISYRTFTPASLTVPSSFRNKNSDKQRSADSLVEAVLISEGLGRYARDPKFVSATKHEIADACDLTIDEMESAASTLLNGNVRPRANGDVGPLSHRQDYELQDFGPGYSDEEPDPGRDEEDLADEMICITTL

outcome, inactive:
COc1ccccc1/C=N/Nc1nc(C)cc(=O)[nH]1
Cn1nc(-c2ccc(Cl)cc2)c2cc(C(=O)N3CCN(c4ccccc4)CC3)sc21
Nc1ccc2nc(-c3ccccc3)cnc2c1
CC(C)C(=O)Nc1sc2c(c1C(N)=O)CCN(Cc1ccccc1)C2
O=c1oc2cc(O)ccc2cc1S(=O)(=O)c1ccccc1
CN1CCc2c(sc(NC(=O)C3CCCCC3)c2C(N)=O)C1
COC(=O)C1=CN(Cc2ccc(OC)c(OC)c2)C=C(C(=O)OC)C1c1cccc(F)c1
Cc1c(O)ccc2cc(S(=O)(=O)c3ccccc3)c(=O)oc12
Cn1cccc1/C=N/NC(=O)c1sc2cc(Cl)ccc2c1Cl
N#CC1=C(N)OC2=C(C(=O)CCC2)C1c1cc2c(cc1Br)OCO2 (stereo unspecified)
Nn1c(SCC(=O)N2CCCC2)nnc1-c1cccs1
Cc1ccc(-n2nnnc2CNC(=O)C(=O)c2c[nH]c3ccccc23)cc1C
CCN(CC)Cc1c(O)c(Cl)cc2c(C)cc(=O)oc12
Cc1cc(OC(=O)c2ccccc2Cl)ccc1N1C(=O)CCC1=O
N#Cc1c(NCCCO)nc(NCc2ccccc2)c2c1CCN(Cc1ccccc1)C2
Cc1cc(=O)oc2cc(OC(=O)c3cncc(Br)c3)ccc12
CCN1CCc2c(sc(NC(=O)Nc3ccc(Cl)c(Cl)c3)c2C(N)=O)C1
O=C(CCCN1C(=O)CSc2ncccc21)N1CCN(Cc2ccccc2)CC1
CC(C)CCn1c(CN2CC(C)OC(C)C2)nc2c1c(=O)n(C)c(=O)n2C (stereo unspecified)
Cc1cccn2c(=O)c3cc(C#N)c(=NC(=O)c4cccs4)n(CC(C)C)c3nc12
COc1ccc(CCN=C(N)NS(=O)(=O)c2ccc(F)cc2)cc1
COc1cc(C(=O)OCC(C)=O)cc(NC(=O)c2ccco2)c1OC
CC1CCCCC1NC(=O)CN1C(=O)c2cccc(N)c2C1=O (stereo unspecified)
O=C(NCc1cc(C(F)(F)F)ccc1Cl)c1cccc2c1C(=O)c1ccc(Cl)cc1S2(=O)=O
Cc1cc2c(C)cc(=O)oc2c2c1NCCC2
CCOC(=O)c1cc(-c2ccccc2)sc1NC(=O)CSc1nnc(N)s1
CC(=O)c1sc(N/N=C\c2ccc(N(C)C)cc2)nc1C
COc1cc2sc3cc(NCC[C@@H]4CCCN4C)ccc3c(=O)c2cc1OC
N=c1oc2cc(O)ccc2cc1C(=O)Nc1ccc(Br)cc1
CC(C)c1ccc(/C=C2\Oc3c(ccc(O)c3CN3CCN(C)CC3)C2=O)cc1
CCOc1ccc2nc(NCCCNS(=O)(=O)c3ccc(C)cc3)c(C#N)cc2c1
CSc1ccc(Cn2c(C)c(C(=O)NCCC#N)sc2=O)cc1
O=[N+]([O-])c1cccc(-c2n[nH]c(=S)n2-c2ccc(Br)cc2)c1
COc1ccc(C2CC(c3ccccc3)=NN2c2ccc(C(N)=O)cc2)cc1 (stereo unspecified)
CCOCCCNc1c(CC)c(C)c(C#N)c2nc3ccccc3n12
Cc1ccc(C(=O)OCC(=O)Nc2c(C)nn(-c3ccccc3)c2C)c(O)c1
